Experimental data from the OligoGym collection.

What follows are sequences tested against CTNNBL1 (assay: pooled miR-30 sensor sort-seq; sequence = guide strand). Details: shRNA.
Further: reference of the scale not given here.

Row | Sequence | sensor-assay potency score (higher = more potent)
1 | AAGCACATCGATTCCATCCAGC | -0.642
2 | TTAAACACGGATAACTGCTGAA | -0.397
3 | TTGTCTGGAAACTTAATCCGCA | -0.219
4 | ATCTCTGTCAATAATCTGCAGC | -0.982
5 | TACTCCTTGATGATATGCCTGA | -0.148
6 | TGTATTATCGTGTCCGAGCAAG | -1.35

The sequences below were run against CTSB in the same assay as above. Details: shRNA.

Row | Sequence | sensor-assay potency score (higher = more potent)
7 | TTGTCCTGTTTGTAGGTCGGGC | -0.855
8 | TTGGTGTGGATGCAGATCCGGT | -1.05
9 | TTTCTTGTCCAGAAGTTCCAAG | -1.12
10 | TTCTATTAAAGAATCATGCTGA | 0.656
11 | TTGGCAACCAGCCAGTAGGGTG | -1.27
12 | TATCCGTAGTGCTTGTCCTGTT | -0.438
13 | TTCTCGCTATTGGAGACGCTGT | -1.66
14 | TCGGTAAACATAACTCTCTGGG | -0.352
15 | TTTTCTTGTCCAGAAGTTCCAA | -0.152
16 | TTTTTGTAGATCTCGGCCATGA | -0.154
17 | TTTGTTGACATAGTTGACCAGC | -0.0911
18 | TCACAGATCTTGCTACACTTGG | -0.121
19 | TTCTGATTCGATTCCACAGTGA | -0.73
20 | TTGTAGAGCAGGAAGTCCGAAT | -0.653
21 | TCTCTGATCTCTTTGATGGTGG | -0.142
22 | TGACGTGTTGGTACACTCCTGA | 0.569
23 | TAAACATAACTCTCTGGGGTGG | -0.755
24 | TAGTTGACCAGCTCATCCGACA | -0.966
25 | ATAGTTGACCAGCTCATCCGAC | -0.423
26 | TTGTAGGTCGGGCTGTAGCCAG | -1.22
27 | TAACTTGACAGGGTGAAGCTGT | -0.16
28 | TTCCACAGTGATCCTGTCCTCT | -0.145
29 | TGTTGGTACACTCCTGACTTGT | -1.2
30 | TTGTCCAGAAGTTCCAAGCTTC | -0.113

What follows are sequences tested against CTSH in the same assay as above. Details: shRNA.

Row | Sequence | sensor-assay potency score (higher = more potent)
31 | TTCCTCGTCATAGATTGTGATG | -1.43
32 | TGCTTAGACATCCATGACTTGA | -1.27
33 | TTATCTTCCTCCAGTTGCTGGC | -0.0224
34 | TTTATCTGGAGTTTTATGGCAG | -0.245
35 | TTTGGTGGCTGAGCAATTCTGA | -0.218
36 | TTCAGCAAAGCTCATGTCTGAA | -0.714
37 | TTCAGTGCCATTTTAAATGTGT | 0.219
38 | TTGTTGTACAGGATATACTCGA | 0.136
39 | TCGTCATAGATTGTGATGTTGG | -0.963
40 | TGTGATGTTGGCTACATCCTTG | -0.0306
